Values quoted from earlier work, collected in PubChem BioAssay AID977610.
Among all 3,600 compounds or so, about 3,600 (100%) were called active. The limit is not given here; nearly all actives have Ki up to about 18000 µM. The set was probably picked from earlier hits. The list shows a part of the results. Where a SMILES comes first, the peptide text is derived from it. Square brackets hold non-standard residues; d marks the D form. Residues, ends and D or L forms follow the SMILES beside them. Peptide text beside a SMILES is read from it. The star is where a group is joined. Orn(CH(NH2)2) = NC(N)NCCC[C@H](N)C(=O)O; Bz = O=C(c1ccccc1)*

Test: PubChem AID 977610
Conditions: PDB protein-ligand complexes, literature Ki

H-PTSII-OH
Ki (protein: CFTR Associated Ligand (CAL) PDZ domain, PDB entry 4joh): 450 µM (active)

CC(C)C[C@H](NC(=O)[C@@H](NC(=O)CNC(=O)c1ccccc1)C(C)C)C(=O)N[C@@H](CCCCN)C(=O)N[C@@H](CCC(=O)O)C(=O)N[C@@H](Cc1ccc(O)cc1)C(=O)NCC(=O)N[C@H](C(=O)O)C(C)C (Bz-GVLKEYGV-OH)
Ki (protein: NAD-DEPENDENT PROTEIN DEACYLASE SIRTUIN-5, MITOCHONDRIAL zebrafish Sirtuin 5, PDB entry 4uub): 17.2 µM (active)

CC[C@H](C)[C@H](NC(=O)[C@@H](NC(=O)[C@H](CO)NC(=O)[C@@H](N)CC(=O)O)[C@@H](C)CC)C(=O)O (H-DSII-OH)
Ki (protein: CFTR Associated Ligand (CAL) PDZ domain, PDB entry 4k72): 1000 µM (active)

O=[N+]([O-])c1ccc(NNC(=S)Nc2ccc(F)cc2)c([N+](=O)[O-])c1
Ki (protein: GTPase HRas(T35S mutant), PDB entry 2lwi): 773 µM (active)

CCCCCCc1cccc(NC(=O)[C@H](N)CC[P+](O)(O)O)c1
Ki (protein: Lipid G protein-Coupled Receptor, PDB entry 3v2w): 0.077 µM (active)

NC(=O)CN[C@@H](C(=O)N1CC[C@H]1C(=O)NCc1ccc(C(N)N)cc1)C1CCCCC1
Ki (protein: THROMBIN, PDB entry 4bao): 0.00429 µM (active)

CN(C)C(=O)CN[C@@H](C(=O)N1CC[C@H]1C(=O)NCc1ccc(C(N)N)cc1)C1CCCCC1
Ki (protein: THROMBIN, PDB entry 4bam): 0.00114 µM (active)

NC(N)c1ccc(CNC(=O)[C@@H]2CCN2C(=O)[C@H](NCC(=O)O)C2CCCCC2)cc1
Ki (protein: THROMBIN, PDB entry 4bah): 0.00201 µM (active)

C[C@@H](O)[C@H](N)C(=O)NS(=O)(=O)c1cccc(-c2ccc3[nH]ncc3c2)c1
Ki (protein: Threonine--tRNA ligase, cytoplasmic, PDB entry 4hwt): 50 µM (active)

Cc1cc(-c2nn(C(C)C)c3ncnc(N)c23)cc2ccc(OCc3ccccc3)nc12
Ki (protein: Mitogen-activated protein kinase 1 (Q103A, C164L mutant), Rat Erk2, PDB entry 4n4s): 0.133 µM (active)

CC(=O)NCCCC[C@H](NC(=O)[C@H](CCCN=C(N)N)NC(=O)[C@H](Cc1cnc[nH]1)NC(=O)[C@@H](N)CCCN=C(N)N)C(=O)N[C@H](C(=O)O)C(C)C (H-RHRK(Ac)V-OH)
Ki (protein: Bromodomain-PHD Finger Module of Human Transcriptional Co-Activator CBP, PDB entry 4n3w): 315 µM (active)

OC[C@@H]1[C@@H](O[C@@H]2O[C@H](CO)[C@@H](O)[C@H](O)[C@@H]2O)[C@H](O)[C@H](O)c2nccn21
Ki (protein: GH26 beta-mannanase CjMan26C from Cellvibrio japonicus, PDB entry 4cd5): 0.194 µM (active)
Ki (protein: GH113 beta-mannanase AaManA from Alicyclobacillus acidocaldarius, PDB entry 4cd8): 1300 µM (active)

COc1ccc([C@H]2[C@H](O)[C@H](O)[C@H](C)N2C)cc1
Ki (protein: alpha-L-fucosidase, PDB entry 4jfs): 5.4 µM (active)

COc1ccc([C@@H]2N[C@@H](C)[C@@H](O)[C@H]2O)cc1
Ki (protein: alpha-L-fucosidase, PDB entry 4jft): 3.5 µM (active)

NC(N=O)NCC[C@H](N)C(=O)O (stereo not given in full)
Ki (protein: Arginase, PDB entry 4iu1): 50 µM (active)

COC(=O)CC[C@H](C[C@H](N)C(=O)O)C(=O)O
Ki (protein: Glutamate receptor ionotropic, kainate 3 GluK3 LBD, PDB entry 4nwc): 1.74 µM (active)

CNC(=O)CC[C@H](C[C@H](N)C(=O)O)C(=O)O
Ki (protein: Glutamate receptor ionotropic, kainate 3 GluK3 LBD, PDB entry 4nwd): 3.96 µM (active)

CCCCCCCCCCCCCCCCCCCC(=O)NCCO
Ki (protein: FATTY ACID-BINDING PROTEIN, EPIDERMAL, PDB entry 4azp): 1.26 µM (active)

CCC(CC)[C@H](NC(C)=O)[C@@H]1[C@H](O)[C@@H](C(=O)O)C[C@H]1NC(N)N
Ki (protein: Human Sialidase Neu2, PDB entry 2f10): 330 µM (active)

OCc1ccc2c(c1)OCCO2
Ki (protein: PDE10A2, PDB entry 4lm2): 940 µM (active)

CC(=O)c1ccc2c(c1)OCCO2
Ki (protein: PDE10A2, PDB entry 4lm3): 1200 µM (active)

CCCCCCCC/C=C\CCCCCCC[C@H](O)c1nnc(-c2ccccn2)o1
Ki (protein: Humanized Variant of Fatty Acid Amide Hydrolase (L192F, F194Y, A377T, S435N, I491V, V495M), PDB entry 3k84): 0.003 µM (active)

Cc1ccnc(N)c1[N+](=O)[O-]
Ki (protein: PDE10A2, PDB entry 4mrz): 300 µM (active)

O=C(O)C(O)C(=O)O
Ki (protein: Mandelate racemase, PDB entry 4m6u): 1800 µM (active)

Nc1c(CC(=O)O)cccc1C(=O)c1ccc(Br)cc1
Ki (protein: E. coli sliding clamp, DNA polymerase III subunit beta, PDB entry 4mjq): 193 µM (active)

CC(C)C[C@H](NC(=O)[C@H](Cc1ccccc1)NC(=O)[C@H](CO)NC(=O)[C@H](CCCNC(N)N)NC(=O)[C@@H]1CCCN1)C(=O)N[C@H](C(=O)O)C(C)C (H-P[Orn(CH(NH2)2)]SFLV-OH)
Ki (protein: LSD1-CoREST complex, PDB entry 3zmt): 28.4 µM (active)

CC(C)C[C@H](NC(=O)[C@H](CCCNC(N)N)NC(=O)[C@@H]1CCCN1)C(=O)N[C@@H](Cc1ccc(O)cc1)C(=O)N[C@@H](CC(C)C)C(=O)N[C@H](C(=O)O)C(C)C (H-P[Orn(CH(NH2)2)]LYLV-OH)
Ki (protein: LSD1-CoREST complex, PDB entry 3zn1): 29.1 µM (active)

C[C@H](NC(=O)[C@H](C)NC(=O)[C@H](Cc1ccccc1)NC(=O)[C@H](CO)NC(=O)[C@H](CCCNC(N)N)NC(=O)[C@@H]1CCCN1)C(=O)O (H-P[Orn(CH(NH2)2)]SFAA-OH)
Ki (protein: LSD1-CoREST complex, PDB entry 3zn0): 10.7 µM (active)

CC(C)[C@H](NC(=O)[C@H](C)NC(=O)[C@H](Cc1ccccc1)NC(=O)[C@H](CO)NC(=O)[C@H](CCCNC(N)N)NC(=O)[C@@H]1CCCN1)C(=O)O (H-P[Orn(CH(NH2)2)]SFAV-OH)
Ki (protein: LSD1-CoREST complex, PDB entry 3zmz): 18 µM (active)
